Assay results reported in article PMC5540273 (PLoS ONE, 2017).

Columns and labels:
Conditions in all cases: concentration: 1 μM, replicates: in singlicate; n = 1
MST1 = system: T1, MST1
T1 construct: gene STK4

MST2 = system: T2, MST2
T2 construct: gene STK3

MST3 = system: T3, MST3
T3 construct: gene STK24

MST4 = system: MST4
MTOR = system: MTOR
MUSK = system: MUSK
MYLK2 = system: MYLK2
MYLK4 = system: MYLK4
MYLK = system: MYLK
MYO3A = system: MYO3A
MYO3B = system: MYO3B
NDR1 = system: T4, NDR1
T4 construct: gene STK38

NDR2 = system: NDR2
NEK10 = system: NEK10
NEK11 = system: NEK11
NEK1 = system: NEK1
NEK2 = system: NEK2
NEK3 = system: NEK3
NEK4 = system: NEK4
NEK5 = system: NEK5
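Also: KINOMEscan kinase panel screen.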

Row | Structure (SMILES) | %Inh (MST1) [%] | %Inh (MST2) [%] | %Inh (MST3) [%] | %Inh (MST4) [%] | %Inh (MTOR) [%] | %Inh (MUSK) [%] | %Inh (MYLK2) [%] | %Inh (MYLK4) [%] | %Inh (MYLK) [%] | %Inh (MYO3A) [%] | %Inh (MYO3B) [%] | %Inh (NDR1) [%] | %Inh (NDR2) [%] | %Inh (NEK10) [%] | %Inh (NEK11) [%] | %Inh (NEK1) [%] | %Inh (NEK2) [%] | %Inh (NEK3) [%] | %Inh (NEK4) [%] | %Inh (NEK5) [%]
1 | c1ccc(-c2n[nH]cc2-c2ccnc3ccccc23)nc1 [GW271431] | 5 | 13 | 2 | 0 | 9 | 15 | 12 | 24 | 20 | 31 | 0 | 17 | 0 | 8 | 0 | 0 | 2 | 14 | 3 | 22
2 | Cc1nnc(-c2ccc(C)c(-c3ccc(C(=O)Nc4ccc(NS(C)(=O)=O)cc4)cc3)c2)o1 [GW702865] | 6 | 0 | 0 | 0 | 28 | 0 | 0 | 8 | 3 | 23 | 0 | 20 | 18 | 6 | 33 | 0 | 0 | 0 | 0 | 8
3 | Cc1ccc(NC(=O)c2ccnc(N3CCN(C)CC3)c2)cc1-c1ccc(C(=O)NCC2CC2)cc1 [GW775604] | 27 | 11 | 0 | 0 | 0 | 4 | 0 | 0 | 0 | 0 | 22 | 27 | 0 | 0 | 0 | 20 | 0 | 20 | 0 | 0
4 | CN(C(=O)c1ccc(-c2cc(-c3c[nH]nc3-c3ccccn3)ccn2)cc1)C1CCOCC1 [GW810083] | 8 | 13 | 34 | 0 | 10 | 0 | 0 | 0 | 0 | 0 | 0 | 3 | 0 | 0 | 9 | 0 | 0 | 16 | 0 | 7
5 | NS(=O)(=O)c1cccc(-c2ccc3nccc(-c4cccc(S(N)(=O)=O)c4)c3c2)c1 [GW867253] | 11 | 0 | 5 | 0 | 32 | 10 | 0 | 2 | 0 | 0 | 0 | 41 | 19 | 20 | 8 | 0 | 0 | 29 | 0 | 7
6 | O=c1cc(N2CCOCC2)nc2n(Cc3cccc(C(F)(F)F)c3)ccn12 [GSK2297543] | 10 | 0 | 9 | 0 | 4 | 3 | 0 | 2 | 18 | 19 | 0 | 16 | 7 | 0 | 0 | 0 | 0 | 0 | 0 | 0
7 | Cc1cccc(-c2nc(Nc3ccc4ncsc4c3)c3ccccc3n2)n1 [GW867588] | 18 | 0 | 0 | 16 | 0 | 0 | 0 | 0 | 0 | 0 | 16 | 14 | 4 | 5 | 0 | 0 | 0 | 0 | 0 | 0
8 | N#Cc1c(N2CCOCC2)sc(-c2ccn[nH]2)c1-c1ccc(Cl)cc1 | 21 | 0 | 19 | 0 | 0 | 0 | 8 | 5 | 23 | 3 | 32 | 7 | 0 | 4 | 0 | 9 | 0 | 23 | 0 | 0
9 | COc1cc(Nc2nccc(N3CCC(NC(=O)c4cccc(NC(C)=O)c4)C3)n2)cc(OC)c1OC (stereo not shown) [GSK1379754] | 12 | 7 | 0 | 0 | 7 | 12 | 17 | 2 | 14 | 5 | 0 | 19 | 0 | 20 | 0 | 48 | 7 | 54 | 24 | 100
10 | COc1cc2ncn(-c3cc(OCc4sccc4Cl)c(C(N)=O)s3)c2cc1OC [GSK448459] | 21 | 68 | 0 | 0 | 11 | 7 | 31 | 72 | 37 | 12 | 0 | 0 | 0 | 0 | 0 | 13 | 97.1 | 4 | 0 | 11
11 | NS(=O)(=O)CCc1cccc(Nc2nccc(-c3c(-c4cccc(NC(=O)c5c(F)cccc5F)c4)nn4ccccc34)n2)c1 [GSK336735] | 94.9 | 74 | 13 | 0 | 8 | 40 | 0 | 0 | 14 | 26 | 4 | 18 | 0 | 7 | 0 | 0 | 22 | 0 | 19 | 8
